# Screening results (PubChem BioAssay)
# Most compounds without a hit are left out; they make up all but 12% or so of the library.
# BAZ2B block: inhibitors of human BAZ2B bromodomain; AlphaScreen BAZ2B-H3K14Ac peptide displacement; Potency, µM (series often up to 114 µM), for inactives: top-dose activity change, negative = inhibition, actives largely listed as inhibitors; AID 504333; hit rate 4.4% among 360,000; also: potency is read from the fitted curve at half-maximal effect; % is scaled to controls: 0 for no effect and ±100 for the full control effect; nearly all actives have a fitted effect of over 60% in size
#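 AlphaScreen displacement: compounds (up to 110uM) incubated 30 min at room temperature with a preformed 50 nM BAZ2B/50 nM biotinylated H3K14Ac peptide complex in PBS pH 7.4 with Tween-20. Donor and acceptor beads at 10 ug/mL final added, 20 min light-protected before reading.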
# G9a inh: inhibitors of human histone lysine methyltransferase G9a; Q96KQ7; G9a H3K9 monomethylation, AlphaScreen, 2 h; Potency, µM (doses to about 102 µM), for the others: at the highest dose activity, negative = inhibition, usual class: inhibitors; hit rate 8.8% among 350,000; AID 504332; also: potency is read from the fitted curve at half-maximal effect; % is scaled to controls: 0 for no effect and ±100 for the full control effect; nearly all actives have a fitted effect of over 75% in size
# Target sequence (Q96KQ7 913-1193 limits assumed): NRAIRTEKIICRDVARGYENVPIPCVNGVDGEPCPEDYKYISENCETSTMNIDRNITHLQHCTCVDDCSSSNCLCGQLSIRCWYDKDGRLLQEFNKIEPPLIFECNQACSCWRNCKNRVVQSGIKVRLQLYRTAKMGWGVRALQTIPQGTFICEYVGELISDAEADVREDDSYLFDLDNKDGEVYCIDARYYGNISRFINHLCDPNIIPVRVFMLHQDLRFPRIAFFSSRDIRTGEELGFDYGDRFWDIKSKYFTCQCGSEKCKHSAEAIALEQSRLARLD
#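 Methyltransferase reactions run at room temperature for 2 h (20 nM enzyme, 500 nM biotin-H3K9 peptide, 20 uM SAM) after a 15 min compound preincubation; product detected by AlphaScreen beads and anti-H3K9me1 antibody.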
# HP1b chromo inh: inhibitors of HP1-beta chromodomain binding to methylated histone tails; AID 540317; Potency, µM (top dose mostly 114 µM), inactives show top-dose activity change, negative = inhibition, actives largely listed as inhibitors; P83916; hit rate 0.56% among 390,000; AlphaScreen HP1-beta / biotin-H3K9me3 peptide binding; also: potency is read from the fitted curve at half-maximal effect; nearly all actives have a fitted effect of over 70% in size
# Target sequence (P83916 whole entry, looked up): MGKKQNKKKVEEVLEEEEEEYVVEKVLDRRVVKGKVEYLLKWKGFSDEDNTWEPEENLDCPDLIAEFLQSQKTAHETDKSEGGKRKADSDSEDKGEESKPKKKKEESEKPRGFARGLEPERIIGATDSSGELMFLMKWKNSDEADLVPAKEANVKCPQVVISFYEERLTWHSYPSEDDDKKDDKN
#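 HP1-beta protein (50 nM final) preincubated 30 min at room temperature with biotinylated H3(1-18)K9me3 peptide (50 nM) in PBS pH 7.4, 0.01% Tween-20, then compound added for 30 min. AlphaScreen streptavidin donor/nickel chelate acceptor beads (10 ug/mL final), 30 min dark, luminescence read.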
# JMJD2A Tudor: blocks the human JMJD2A Tudor domain; hit rate 4.4% among 390,000; O75164; Potency, µM (titrated, usually from 114 µM), for the others: at the highest dose activity change, negative = inhibition, actives largely listed as inhibitors; AlphaScreen JMJD2A-Tudor / H3K4me3 peptide binding; also: potency is read from the fitted curve at half-maximal effect; % is scaled to controls: 0 for no effect and ±100 for the full control effect; nearly all actives have a fitted effect of over 50% in size
# Sfp PPTase inh: blocks B. subtilis Sfp PPTase activity | Potency, µM, without a hit: largest response in the series, negative = inhibition, most hits filed as inhibitors | AID 1490 | hit rate 3.5% among 310,000 | Q9F4F7 | Biochemical Sfp PPTase activity, qHTS;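 also: the enzyme is Sfp with the accession as filed and its product quenches rhodamine fluorescence; potency is read from the fitted curve at half-maximal effect; 0% = enzyme reaction without inhibitor and -100% = no enzyme wells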
#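 After 15 min at room temperature with compound, 15 nM Sfp received 5 uM rhodamine-CoA plus 12.5 uM BHQ-2-ybbR (50 mM Hepes pH 7.6, 10 mM MgCl2). Rate came from the fluorescence difference over 30 min, ex 525/em 598 nm.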
# L3MBTL1 block: inhibitors of human L3MBTL1; Q9Y468; AlphaScreen L3MBTL1–H3K9me1 peptide binding; Potency, µM (doses to about 57.1 µM), inactives show at the highest dose activity, negative = inhibition, usual class: inhibitors; hit rate 0.66% among 230,000; also: potency is read from the fitted curve at half-maximal effect; % is scaled to controls: 0 for no effect and ±100 for the full control effect; nearly all actives have a fitted effect of over 60% in size
#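 L3MBTL1 50 nM + b-AHA-H3(1-15)K9me1 75 nM, 30 min RT; compound added, 30 min RT; streptavidin donor/Ni-chelate acceptor beads 10 ug/mL each final, 30 min RT dark; AlphaScreen read.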
# ME-1 growth: inhibitors of ME-1 leukemia cell proliferation, CBFb-RUNX1 project. Potency, µM (highest dose often 56.1 µM), inactives show at the top dose activity change, negative = inhibition, hits mostly inhibitors. AID 504370. ME-1 cell proliferation, ATP luminescence, 48 h. hit rate 20% among 140. shares compounds with BAZ2B block
# Starred values were filed as active, the others as inactive; ? = inconclusive; / = no result given; ! = not active in a repeat; [ ] = dose if it differs, or a comment. Calls follow the shape of the dose curve; as a rule, active = well fitted curve in the direction sought with a large enough effect; inconclusive = small, poorly fitted or top-dose-only effect, or another doubt; inactive = no such curve, though single readings can be large; an effect the other way counts as inactive or inconclusive.
SMILES,BAZ2B block,G9a inh,HP1b chromo inh,JMJD2A Tudor,Sfp PPTase inh,L3MBTL1 block,ME-1 growth
O=C(Nc1ccccc1Sc1ccccc1)c1cnn2c1NC(=C1CC1)C=C2C(F)F,/,/,33%,/,/,/,/
Cc1cc(=O)cc2oc3cc(N)c(-c4c(C)cc(O)cc4O)c(C)c3nc1-2,/,/,/,/,50µM*,/,-13%
CC(=O)c1ccc(NC(=O)CSc2nnc3ccc(-c4ccc(F)cc4)nn23)cc1,2%,7%[59 µM],34%,4%,/,/,/
O=C(O)C1=CC(=C(c2ccc(O)c(C(=O)O)c2)c2ccc(O)c(C(=O)O)c2)C=CC1=O,1.1µM*,1.1µM*,/,/,-2%,?,-13%
c1ccc2c(c1)CCCN2Cc1nnnn1CC1CCCO1 (stereo not drawn),-25%,?,41%,-9%,8%,/,/
COc1cccc(CNC(=O)Cc2ccc(NC(=O)N3CCSc4ncccc43)cc2)c1OC,-15%,-2%[59 µM],10%,-7%,/,/,/
c1ccc(-c2ccc(-c3ccccn3)nn2)nc1,2µM*,?,/,/,16µM*,3.5µM*,18µM*
S=c1nc(Cc2ccc(Cl)cc2)[nH]c2ccccc12,-1%,7%,39%,-17%,15%,15%,/
C=C1c2cccc(O)c2C(O)=C2C(=O)[C@]3(O)C(O)=C(C(N)=O)C(=O)[C@@H](N(C)C)[C@@H]3[C@@H](O)[C@H]12,3.5µM*,-160%[59 µM],-8%,7.1µM*,35µM*,0.89µM*,-24%
NCC(=O)Nc1ccc(Cl)cc1C(=O)c1ccc[nH]1,?,25µM*,38%,-12%,17%,?,4.9µM*
O=c1cnnc(N/N=C/c2c[nH]c3ccccc23)[nH]1,-1%,6%,7%,-13%,?,/,/
CC(=O)c1c(C)nc2ccc(Br)cc2c1C(=O)O,-23%,?,27%,-12%,22%,/,/
CC(C)C(NC(=O)C1CC(=O)N(Cc2ccccc2)C1)c1nc2ccccc2[nH]1 (stereo not drawn),/,/,5%[57 µM],-1%,/,7%,/
O=C(N/N=C/c1cccc([N+](=O)[O-])c1)C1COc2ccccc2O1 (stereo not drawn),10%,-37%,25%,0%[11.4 µM],-2%,/,/
CCOc1ccc(CCNC(=O)CS(=O)(=O)Cc2nc(-c3cccc(Cl)c3)oc2C)cc1,-2%,6%[59 µM],59%,-3%,/,/,/
Nc1nc(-c2ccccc2)c(N=Nc2cccnc2)s1,7.9µM*,40µM*,?,-33%,1%,-34%,-5%[25.6 µM]
Cc1nc2ccc(NC(=S)N3CCOCC3)cc2nc1C,-30%,45µM*,41%,-16%,-18%,4%[11.4 µM],-14%
[O-]C1=N[N+](=C(c2ccccc2)c2ccccc2)C1,/,/,81%,-4%,/,/,/
CCN1CCN(S(=O)(=O)c2ccc(Cl)c(C(=O)NC(C)c3ccccc3Cl)c2)CC1 (stereo not drawn),-7%,-47%,23%,-4%,/,1%,/
c1ccc(-c2n[nH]c(-c3ccccn3)n2)nc1,0.71µM*,?,29%,1µM*,20µM*,2µM*,?
c1ccc(-c2ccccn2)nc1,79µM*,14µM*!,68%,?,-10%,-3%,-13%
c1ccc(Cc2nn3c(-c4ccncc4)nnc3s2)cc1,9%,?,-38%,-22%,?,-1%,/
Nc1c(C(=O)NCC2CCCO2)sc2nc3c(c(-c4ccco4)c12)CC/C3=C\c1ccco1 (stereo not drawn),8.9µM*,8.9µM*,?,2µM*,32µM*,3.2µM*,?
N#CC(C#N)=Cc1ccc(OC(=O)c2ccccn2)cc1,8.9µM*,2.5µM*,33%,7.9µM*,45µM*,25µM*,?
COc1cc(C)ccc1OCCSc1nc2ccc(NC(=O)c3ccccc3F)cc2s1,7%,25%[59 µM],49%,4%,/,/,/
Cc1ccc(Cn2c(C(=O)O)c(CNC3CCCCC3)c3ccc(C)cc32)cc1,-9%,-6%[59 µM],-10%,-30%,/,/,/
Cc1ccc(CN2CCNC(=O)C2CC(=O)N(C)C2CCCCC2)o1 (stereo not drawn),-11%,-9%[12.7 µM],5%,-32%,18%,1%,/
COc1ccc2c(ccc[n+]2[O-])c1,/,/,-7%,-14%,/,/,/
